Results published in PubChem BioAssay (EPA / NIEHS).
Several values for one entry are separate records, joined by “and”; a condition that tells them apart may be missing. Equal values may be shown once. Results filed as inconclusive are left out. Some structures have more than one record in an assay (separate samples or runs), and their calls can disagree. Activity calls are given as the source filed them. The calls were made as follows, unless noted: active = hit-call score of the fitted dose curve at least 0.9, where 1 is the maximum; inactive = score below 0.9.

Tests used:
[1] = read-out: Interleukin 6 (IL6), IL6 (gene 3569); test: BSK_BT_xIL6: BioMAP Diversity Plus: BT Assay for Interleukin 6 (IL6) Biomarker Activity (AID 2284228); conditions: primary human B cells with PBMC
Outline: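 Human B cell plus PBMC co-culture exposed to test chemical for 24 h; secreted IL-6 quantified by Luminex xMAP bead assay. Activity fitted in the positive direction against DMSO as negative control and baseline.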

[2] = read-out: Interleukin 17A (IL17A), IL17A (gene 3605); test: BSK_BT_xIL17A: BioMAP Diversity Plus: BT Assay for Interleukin 17A (IL17A) Biomarker Activity (AID 2284229); conditions: primary human B cells with PBMC
Outline: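 B cells co-cultured with PBMC were exposed to test chemicals, and secreted IL-17A was quantified 24 h after dosing by Luminex xMAP bead immunoassay. Activity was fitted in the gain direction against DMSO as baseline.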

[3] = read-out: Tumor necrosis factor (Homo sapiens) (UniProt P01375); test: BSK_BT_xTNFa: BioMAP Diversity Plus: BT Assay for Tumor necrosis factor alpha (TNF-alpha) Biomarker Activity (AID 2284230); conditions: primary human B cells with PBMC
Outline: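 B cells with PBMC in co-culture, dosed and sampled at 24 h; secreted TNF-alpha measured by Luminex xMAP bead assay. Activity fitted in the gain direction against DMSO as negative control and baseline.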

[4] = read-out: Vascular cell adhesion molecule 1 (VCAM1), VCAM1 (gene 7412); test: BSK_MyoF_VCAM1: BioMAP Diversity Plus: MyoF Assay for Vascular cell adhesion molecule 1 (VCAM1) Biomarker Activity (AID 2284231); conditions: primary human lung fibroblasts
Outline: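 Primary human lung fibroblasts were dosed with test chemical for 24 h, then cell-surface VCAM-1 was measured by ELISA. Activity was fitted in the positive direction against DMSO as negative control and baseline.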

[5] = read-out: Collagen I, COL1A1 (gene 1277); test: BSK_MyoF_CollagenI: BioMAP Diversity Plus: MyoF Assay for Collagen I Biomarker Activity (AID 2284238); conditions: primary human lung fibroblasts
Outline: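 Human lung fibroblasts were exposed to test chemical for 24 h, then Collagen I was quantified by ELISA. Activity was fitted in the increasing direction against DMSO as the negative control and baseline.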

[6] = read-out: Interleukin 17F (IL17F), IL17F (gene 112744); test: BSK_BT_xIL17F: BioMAP Diversity Plus: BT Assay for Interleukin 17F (IL17F) Biomarker Activity (AID 2284243); conditions: primary human B cells with PBMC
Outline: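 B cell/PBMC co-culture (human primary), 24 h compound exposure; sIL-17F by Luminex xMAP; gain-of-signal fit vs DMSO baseline.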

[7] = read-out: Actin alpha 1 (ACTA1), ACTA1 (gene 58); test: BSK_MyoF_ACTA1: BioMAP Diversity Plus: MyoF Assay for Actin alpha 1 (ACTA1) Biomarker Activity (AID 2284244); conditions: primary human lung fibroblasts
Outline: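 Measured by ELISA: alpha-smooth muscle actin in human primary lung fibroblasts 24 h after dosing, with DMSO as baseline and upward signal change as the fitted direction.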

[8] = read-out: Interleukin 2 (IL2), IL2 (gene 3558); test: BSK_BT_xIL2: BioMAP Diversity Plus: BT Assay for Interleukin 2 (IL2) Biomarker Activity (AID 2284245); conditions: primary human B cells with PBMC
Outline: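 Secreted interleukin-2 from human B cell/PBMC co-cultures, measured 24 h post-dosing by Luminex multiplex immunoassay. Upward-direction curve fitting against DMSO baseline.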

[9] = TAMU_HCS_1.5hr_SingleDonor1434_Cytotoxicity: Cytotoxicity Assessment using High-content Screening (HCS) Fluorescent Imaging for the Texas A&M University (TAMU) 1.5-hr Human Induced Pluripotent Stem Cell (iPSC)-derived Cardiotoxicity Assay (AID 2284234; active = hit-call score of the fitted dose curve at least 0.9, where 1 is the maximum)
Outline: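 Human iPSC-derived cardiomyocytes dosed at 0.2, 1, 10, 100 uM final (0.5% DMSO) for 90 min at 37 C. Hoechst 33342-stained nuclei counted by 10x high-content imaging; POD is EC10, a 10% drop in total cell count versus DMSO.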

[10] = TAMU_PeakParms_SingleDonor1434_QT: Texas A&M University (TAMU) 1.5-hr Human Induced Pluripotent Stem Cell (iPSC)-derived Cardiomyocytes Calcium (Ca+2) Flux Assay for Cardiotoxicity: QT (decay-rise ratio) (AID 2284235; active = hit-call score of the fitted dose curve at least 0.9, where 1 is the maximum)
Outline: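 iPSC-derived cardiomyocytes (single donor 1434) dosed at 0.2, 1, 10, 100 uM final in 0.5% DMSO, 90 min at 37C. Ca2+ flux fluorescence decay/rise ratio; EC05 (5% increase versus DMSO) as POD, excluding beat-arrest and severe-notch data.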

[11] = UKN4_HCS_LUHMES_cell_viability: Viability Assessment in the University of Konstanz (UKN) Leist Lab Neurite Outgrowth Assay in human LUHMES cells (UKN4) (AID 2284232)
Outline: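 Human dopaminergic-model LUHMES neurons were exposed to chemicals for 24 h after a 2-day differentiation. Viability was scored by imaging Hoechst H-33342 staining, with activity fitted in both directions relative to DMSO controls.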

[12] = UKN2_HCS_IMR90_cell_viability: Viability Assessment in the University of Konstanz (UKN) Leist Lab Neural Crest Cell Migration Assay in human induced IMR90 Pluripotent Stem Cells (UKN2) (AID 2284233);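 also: viability of neural crest cells differentiated from IMR90 iPSC measured by calcein-AM fluorescence imaging; cells exposed to compound for 24 h after a 24 h migration phase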
Outline: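 Human IMR90-derived neural crest cells were allowed to migrate for 24 h into a cell-free zone, then exposed to test chemicals for 24 h. Calcein-AM and Hoechst staining with high-content imaging gave viability, analysed against DMSO baseline.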

[13] = CCTE_Mundy_HCI_Cortical_NOG_NeuronCount: CCTE's Neurite Outgrowth Assay in rat cortical cells for Neuron Count, Mundy Lab (AID 2284236; active = hit-call score of the fitted dose curve at least 0.9, where 1 is the maximum;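 also: neurons counted by imaging betaIII-tubulin and Hoechst stained cortical cells; cells exposed to compound for about 48 hours before fixation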)
Outline: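 Read-out: neuron number by high-content imaging of betaIII-tubulin (Alexa Fluor-488) and Hoechst-labelled rat primary cortical cells.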

[14] = CCTE_Mundy_HCI_Cortical_NOG_BPCount: CCTE's Neurite Outgrowth Assay in rat cortical cells for Branch Point Count, Mundy Lab (AID 2284237);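 also: branch points counted about two days after chemical exposure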
Outline: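 Measured 50.33 h after dosing, this morphology endpoint uses rat primary cortical cultures labelled for betaIII-tubulin. Branch points are quantified by high-content imaging, with DMSO as negative control and baseline.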

[15] = CCTE_Mundy_HCI_hNP1_Casp3_7: CCTE's Caspase-Glo 3/7 Assay in human neuroprogenitor cells for Apoptosis, Mundy Lab (AID 2284240)
Outline: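 Apoptosis is scored by activated caspase-3/7 luminescence in WA09-derived neural progenitor cells, measured 26.5 h after chemical dosing. Values represent gain of signal relative to DMSO vehicle.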

[16] = CCTE_Mundy_HCI_hNP1_CellTiter: CCTE's Cell Titer-Glo 2 Assay in human neuroprogenitor cells for Viability, Mundy Lab (AID 2284241; active = hit-call score of the fitted dose curve at least 0.9, where 1 is the maximum;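 also: a hit is a drop in ATP luminescence versus DMSO meaning reduced viability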)
Outline: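 Human neural progenitor cells (hNP1, WA09-derived) were plated on poly-L-ornithine/laminin and grown 40 to 44 hours at 37 °C, 5% CO2 before chemical addition. Twenty-four hours later, ATP was measured by CellTiter-Glo luminescence; loss of signal versus DMSO indicates reduced viability.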

[17] = CCTE_Mundy_HCI_Cortical_Synap_Neur_Matur_NeuronCount: CCTE's Synaptogenesis and Neurite Maturation Assay in rat cortical cells for Neuron Count, Mundy Lab (AID 2284242; active = hit-call score of the fitted dose curve at least 0.9, where 1 is the maximum;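 as to AC50: neuron number from Hoechst nuclei and MAP2 staining by high-content imaging; hits reduce neuron count versus DMSO baseline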)
Outline: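 Imaging-based neuron count in rat cortical cultures after chemical exposure from DIV 7 to DIV 12, with AraC added at DIV 5. Activity is fitted relative to DMSO.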

[18] = read-out: Monokine induced gamma interferon (MIG), CXCL9 (gene 4283); test: BSK_KF3CT_MIG: BioMAP Diversity Plus: KF3CT Assay for Monokine induced gamma interferon (MIG) Biomarker Activity (AID 2284248); conditions: primary human keratinocytes with fibroblasts
Outline: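 Human keratinocyte plus foreskin fibroblast primary co-culture dosed with test chemical for 24 h; MIG level measured by ELISA and fitted in the positive direction against DMSO as baseline.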

[19] = read-out: Vascular cell adhesion molecule 1 (VCAM1), VCAM1 (gene 7412); test: BSK_BF4T_VCAM1: BioMAP Diversity Plus: BF4T Assay for Vascular cell adhesion molecule 1 (VCAM1) Biomarker Activity (AID 2284249); conditions: primary human bronchial epithelial cells with fibroblasts
Outline: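 Human bronchial epithelial cell and dermal fibroblast co-culture exposed 24 h. VCAM-1 measured by ELISA; parallel SRB total-protein staining for cytotoxicity. Fitted in positive direction relative to DMSO.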

[20] = read-out: Collagen I, COL1A1 (gene 1277); test: BSK_hDFCGF_CollagenI: BioMAP Diversity Plus: hDFCGF Assay for Collagen I Biomarker Activity (AID 2284250); conditions: primary human foreskin fibroblasts
Outline: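 Cells were primary human foreskin fibroblasts treated for 24 h. Collagen I levels were then determined by ELISA and compared against DMSO controls.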

Chain of Tumor necrosis factor (Homo sapiens) (P01375 whole entry, looked up): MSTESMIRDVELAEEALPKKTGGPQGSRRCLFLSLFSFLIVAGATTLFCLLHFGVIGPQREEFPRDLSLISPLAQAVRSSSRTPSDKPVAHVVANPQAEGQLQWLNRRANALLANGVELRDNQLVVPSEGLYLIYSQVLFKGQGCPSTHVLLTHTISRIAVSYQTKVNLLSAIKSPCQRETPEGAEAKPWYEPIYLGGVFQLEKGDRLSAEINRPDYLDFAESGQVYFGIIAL

CCOC(=O)/C=C(C)/C=C/C[C@@H](C)CCCC(C)C
AC50 [1]: 20.8 µM (active)
AC50 [2]: 20 µM (active)
AC50 [3]: 30.6 µM (active)
AC50 [4]: 29.2 µM (active)
AC50 [5]: 32.5 µM (active)
AC50 [6]: 25.6 µM (active)
AC50 [7]: 29.6 µM (active)
AC50 [8]: 20 µM (active)

COc1cc(OC)nc(NC(=O)NS(=O)(=O)c2ncccc2C(=O)N(C)C)n1
outcome [1]: inactive
outcome [2]: inactive
outcome [3]: inactive
outcome [4]: inactive
outcome [5]: inactive
outcome [6]: inactive
outcome [7]: inactive
outcome [8]: inactive

C(=NC1CCCCC1)=NC1CCCCC1
AC50 [1]: 9.07 µM (active)
AC50 [2]: 6.39 µM (active)
AC50 [3]: 10.9 µM (active)
AC50 [4]: 11.8 µM (active)
AC50 [5]: 5.82 µM (active)
AC50 [6]: 13.4 µM (active)
AC50 [7]: 7.21 µM (active)
AC50 [8]: 10.7 µM (active)

CC(C)(C)c1cc(O)ccc1O
AC50 [9]: 50 µM (active)
outcome [10]: inactive

CCOP(=S)(OCC)Oc1nc(Cl)c(Cl)cc1Cl
AC50 [11]: 231 µM (active)
outcome [12]: inactive
outcome [9]: inactive
AC50 [13]: 9.92 µM (active) and 75.5 µM (active)
AC50 [14]: 29.8 µM (active)
AC50 [15]: 7.91 µM (active) and 89.6 µM (active)
AC50 [16]: 35.5 µM (active)
AC50 [17]: 82.7 µM (active) and 26.6 µM (active)

O=C(O)CCC(F)(C(F)(F)F)C(F)(F)F
outcome [1]: inactive
outcome [2]: inactive
outcome [3]: inactive
outcome [4]: inactive
outcome [5]: inactive
outcome [6]: inactive
outcome [7]: inactive
outcome [8]: inactive
outcome [18]: inactive
outcome [19]: inactive
outcome [20]: inactive

Nc1ccc(-c2ccc(N)c(Cl)c2)cc1Cl
outcome [1]: inactive
AC50 [2]: 12.8 µM (active)
AC50 [3]: 20 µM (active)
AC50 [4]: 20 µM (active)
AC50 [5]: 13.7 µM (active)
AC50 [6]: 20 µM (active)
outcome [7]: inactive
AC50 [8]: 32.4 µM (active)

COC(=O)c1sccc1S(=O)(=O)NC(=O)Nc1nc(C)nc(OC)n1
outcome [1]: inactive
outcome [2]: inactive
outcome [3]: inactive
outcome [4]: inactive
outcome [5]: inactive
outcome [6]: inactive
outcome [7]: inactive
outcome [8]: inactive

COP(=O)(OC)O/C(=C\Cl)c1cc(Cl)c(Cl)cc1Cl
outcome [12]: inactive
AC50 [13]: 51.5 µM (active)
outcome [13]: inactive
AC50 [14]: 31.1 µM (active) and 23 µM (active)
AC50 [15]: 12.4 µM (active) and 70.3 µM (active)
AC50 [16]: 23.3 µM (active) and 89 µM (active)
AC50 [17]: 51.5 µM (active)
outcome [17]: inactive

O=C(O)C(F)(F)C(F)(F)C(F)(F)C(F)(F)C(F)(F)C(F)(F)C(F)(F)C(F)(F)C(F)(F)C(F)(F)F
outcome [1]: inactive
outcome [2]: inactive
outcome [3]: inactive
AC50 [4]: 4.85 µM (active) and 4.92 µM (active)
AC50 [5]: 2.19 µM (active) and 2.25 µM (active)
outcome [6]: inactive
AC50 [7]: 2.74 µM (active) and 2.55 µM (active)
outcome [8]: inactive
AC50 [18]: 6.52 µM (active) and 5.48 µM (active)
AC50 [19]: 4.89 µM (active) and 5.89 µM (active)
AC50 [20]: 3.39 µM (active)
outcome [20]: inactive

Oc1cccc2cccnc12
outcome [9]: inactive
outcome [10]: inactive
